KLK7 zymogen act: proKLK7 zymogen activators, primary screen, biochemical, fluorescence intensity; AID 652039, 2013; Kallikrein-7 (Homo sapiens), P49862; 0.9% of 370,000 active; activation, % at 7 µM; purified proKLK7, EDANS-DABCYL substrate fluorescence; 100% is mature enzyme control, 0% vehicle;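 active means activation above the mean of all tested compounds plus 3 SD, computed per campaign excluding outliers beyond control limits, cut at about 13% in these data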
AHR act: AHR activators, primary screen, cell-based, luminescence, luciferase reporter, human; 2.5% of 320,000 active; activation, % at 5 µM; AHR-responsive luciferase reporter cells; Aryl hydrocarbon receptor (Homo sapiens), P35869; in the data active means activation above about 47%;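 further: 0% = vehicle wells and 100% = reference agonist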
rCAG binder: binders of r(CAG) RNA repeats, primary screen, biochemical, fluorescence; r(CAG) RNA repeat, TO-PRO-1 dye displacement fluorescence; inhibition, % at 3 µM; 1.3% of 370,000 active; AID 651821, 2012;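 active means inhibition above the plate cutoff, the mean of all test compounds on that plate plus 3 SD, cut at about 35% in these data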;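 further: 0% = DMSO alone and 100% = 100 µM mitoxantrone as full dye displacement; higher means more dye released from RNA so lower well fluorescence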
ADAM10 inh: human ADAM10 inhibitors, primary screen, biochemical, QFRET, HTS; recombinant ADAM10, EDANS/DABCYL FRET peptide cleavage, 3 h; inhibition, % at 7 µM; 0.62% of 370,000 active;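 active means inhibition above a per-campaign cutoff equal to the mean of compounds falling between control-based bounds plus 3 SD, cut at about 20% in these data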;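 further: 0% = DMSO wells while the 100% control is not disclosed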
ADAM17 inh: ADAM17 inhibitors, primary screen, biochemical, QFRET | AID 720648, 2013 | recombinant ADAM17, EDANS/DABCYL FRET peptide cleavage | 0.83% of 370,000 active | inhibition, % at 6.95 µM;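 active means inhibition above the mean of compounds lying between control limits plus 3 SD, set per campaign, cut at about 8.5% in these data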;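 further: 0% = DMSO-only wells as the low control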
Target sequence (P78536 215-824 limits assumed): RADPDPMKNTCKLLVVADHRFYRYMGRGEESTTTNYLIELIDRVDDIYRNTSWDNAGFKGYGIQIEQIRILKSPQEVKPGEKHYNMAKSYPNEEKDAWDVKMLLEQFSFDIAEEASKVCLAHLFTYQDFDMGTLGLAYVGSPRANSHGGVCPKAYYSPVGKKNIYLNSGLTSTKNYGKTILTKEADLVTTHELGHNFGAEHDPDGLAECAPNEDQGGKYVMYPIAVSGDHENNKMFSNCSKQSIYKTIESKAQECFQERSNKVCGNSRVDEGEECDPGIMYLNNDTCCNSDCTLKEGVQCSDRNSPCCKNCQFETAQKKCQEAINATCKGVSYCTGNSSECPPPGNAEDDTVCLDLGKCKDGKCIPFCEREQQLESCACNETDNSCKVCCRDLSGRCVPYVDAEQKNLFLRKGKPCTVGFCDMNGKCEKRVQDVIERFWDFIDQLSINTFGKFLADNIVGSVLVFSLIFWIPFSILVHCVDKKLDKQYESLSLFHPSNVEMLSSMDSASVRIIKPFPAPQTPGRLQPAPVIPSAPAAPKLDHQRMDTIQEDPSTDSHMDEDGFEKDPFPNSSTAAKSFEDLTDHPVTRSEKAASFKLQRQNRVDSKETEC
GRIN3A LBD mod: binders of NR3A ligand-binding domain, primary screen, biophysical, differential scanning fluorimetry, uHTS | AID 1259313, 2017 | Tm shift relative to glycine control, % at 25 µM | NR3A LBD differential scanning fluorimetry, Tm shift; 0% = protein alone, 100% = glycine-bound protein | Glutamate receptor ionotropic, NMDA 3A (GRIN3A) ligand-binding domain | 2.5% of 340,000 active;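 active means melting temperature shift of at least 10% of the positive control shift, at one fixed dose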
Active calls of the source: *; i = inactive; nt = not tested or not shown. Only some compounds are listed: those with a hit (about 7% of all), similar ones and a draw of the others.

SMILES	KLK7 zymogen act	AHR act	rCAG binder	ADAM10 inh	ADAM17 inh	GRIN3A LBD mod
Cc1ccc(S(=O)(=O)N/N=C\c2cn(CC(N)=O)c3ccccc23)cc1	0	6	14	5	3	2
COc1ccc(CN(Cc2ccc(C(=O)O)cc2)C(=S)Nc2cccc(C)c2)cc1OC	0	2	14	-4	-3	12*
O=C1/C(=C/c2cccnc2)SC(=S)N1NS(=O)(=O)c1ccccc1	-1	5	14	-6	-1	2
CCOc1ncccc1C(=O)Nc1ncc(C)s1	0	4	-5	-5	0	1
CC(=O)n1cc([C@H]2C=C(C(=O)NCc3ccccc3)O[C@@H](OCc3ccc(CO)cc3)C2)c2ccccc21	1	65*	6	-2	4	-7
O=C(NC1CCCCN(Cc2ccc(Cl)cc2)C1=O)c1ccc2ccccc2c1 (stereo not drawn)	1	nt	2	14	4	nt
CN(C)c1ccc(N=Nc2ccc(S(N)(=O)=O)cc2)cc1	0	10	15	2	5	-4
CN(C)S(=O)(=O)c1ccc(Cl)c(NC(=O)COc2ccccc2[N+](=O)[O-])c1	-1	7	2	3	1	13*
CCn1c(/C=C/c2ccccc2)nc2ccccc2c1=O	-1	79*	4	3	2	0
CC(Oc1ccccc1)C(=O)Nc1nc(-c2ccncc2)cs1 (stereo not drawn)	0	47*	5	-14	-5	1
O=C(Cc1c[nH]c2ccccc12)Nc1nc2ccccc2[nH]1	0	91*	9	-14	-3	-5
OCCCNCc1ccc(N(c2ccccc2)c2ccccc2)cc1	0	-4	10	-9	0	-3
O=C(CSc1n[nH]c(-c2ccco2)n1)Nc1sc2c(c1C(=O)Nc1ccccc1)CCCC2	0	48*	19	-3	-8	6
CCCCCCCCN1C(=O)[C@@H](CC(=O)NCC2CCCCC2)C[C@@]2(C(=O)OC)C1=C[C@H](COCc1ccccc1)O[C@@H]2C	0	nt	11	-7	-4	nt
Cc1ccccc1CCNC(=O)C1CCCN(c2cnccn2)C1 (stereo not drawn)	0	48*	-4	-31	-14	1
CCOCCCNS(=O)(=O)c1ccc(NC(=O)c2ccc(OC)c([N+](=O)[O-])c2)cc1	1	-1	5	-7	-3	17*
O=C(Nc1ccc(OCc2ccccc2)cc1)c1cccc([N+](=O)[O-])c1	-1	10	3	1	0	27*
O=C(Nc1cccc(-c2ccc(F)cc2)c1)C1CCCN(C(=O)c2cscn2)C1 (stereo not drawn)	0	9	0	6	3	0
CCOC(=O)c1ccc(NC(=O)C2CCCN(c3cnccn3)C2)cc1 (stereo not drawn)	1	63*	-3	-47	-16	-1
O=C(Nc1ccc(Cl)cc1)N1CCN(Cc2nc3ccccc3c(=O)[nH]2)CC1	0	nt	3	1	3	nt
COc1ccc(CCNC(=O)c2[nH]c(C)c(C(C)=O)c2C)cc1OC	-1	74*	-1	3	-1	0
O=C(O)/C(=C\c1cccc(F)c1)c1ccc(S(=O)(=O)N2CCCC2)s1	1	1	17	-13	-4	0
Clc1cc(Cl)cc(CNC2CCC23CCCCC3)c1 (stereo not drawn)	nt	nt	nt	-1	-1	nt
CC(=O)Nc1nnc(-c2ccc3c(c2)CCCC3)o1	0	59*	3	-10	-4	-1
COc1ccc(C2Nc3ccccc3C(=O)N2Cc2cccnc2)cc1COc1c(C)cccc1C (stereo not drawn)	nt	nt	nt	i	-271	nt
SMILES	KLK7 zymogen act	AHR act	rCAG binder	ADAM10 inh	ADAM17 inh	GRIN3A LBD mod
CC(/C=C1\SC(=S)N(CCC(=O)Nc2nc(C)cs2)C1=O)=C\c1ccccc1	0	2	7	-2	-1	-2
CCC(=O)N1CCc2cc(Br)c(S(=O)(=O)NC3CCN(Cc4ccccc4)CC3)cc21	0	nt	2	3	2	nt
O=C(N/N=C/c1ccc(-c2cccc(C(F)(F)F)c2)o1)c1cccc(F)c1	-66	-4	7	-32	-11	11*
CCCc1ccc(-c2cc(C(=O)NCCc3ccc(S(N)(=O)=O)cc3)c3ccccc3n2)cc1	-1	13	19	-47	-18	12*
COc1ccc(/C=C2/C(=N)N3N=C(CC(=O)N4CCCC4)SC3=NC2=O)cc1OC	-1	1	17	-51	-11	4
c1cc2c3c(cccc3c1)NC1(CCC3(CC1)Nc1cccc4cccc(c14)N3)N2	-1	49*	21	-11	-1	18*
CCCCn1c(SCC(=O)c2ccc(OCC)cc2)nc2cc(S(N)(=O)=O)ccc21	-1	48*	9	12	1	-5
Brc1ccc(-c2nc(-c3ccccn3)no2)o1	-1	51*	1	-11	-5	-2
COc1ccccc1[C@H]1C(c2ccc(F)cc2)=NN(c2ccccc2)[C@@H]1CO	-58	nt	9	i	i	-6
Fc1ccc(CNc2nc(-c3ccccc3)nc3ccccc23)cc1	-1	nt	5	10	5	21*
O=C(COC(=O)c1ccccc1Br)NCC1CCCCC1	0	0	2	7	0	-6
CCCCC(=O)N1C/C=C\C(c2ccc(OC)cc2)N(Cc2ccc(F)cc2)C(=O)[C@H]1Cc1ccccc1 (stereo partly drawn)	nt	2	nt	nt	nt	-2
NNc1nc(-c2ccccc2)cc(-c2ccc(Br)cc2)n1	0	69*	5	-30	-17	-3
CC(=O)Nc1nccc(-c2cc(-c3ccccc3)no2)n1	nt	50*	nt	nt	nt	-1
CCOc1c2ccc(C(=O)NCCc3ccc(C)cc3)cc2nn1CC	-8	1	-6	i	-223	1
Cc1ccc(NC(=O)Nc2ccc3c(c2)C(=O)OC3)cc1Cl	0	-1	5	-6	-1	24*
COc1ccc(-c2c(-c3ccsc3)oc3ccc(N4CCOCC4)cc23)cc1	-1	47*	10	-25	-6	-1
COc1cccc(NC(=O)CN(C)C(=O)c2ccc(NC(=O)CC3SC(N4CCCC4)=NC3=O)cc2)c1 (stereo not drawn)	0	nt	4	-11	-5	11*
CSc1ccccc1OCc1cc(C(=O)N(C)CC2COCCO2)no1 (stereo not drawn)	1	5	-1	-4	-2	13*
CCN(Cc1cn(Cc2ccc(C)cc2)nn1)S(=O)(=O)c1ccccc1Br	0	nt	-2	5	2	nt
CC(NCc1ccco1)C(=O)N1CCOCC1 (stereo not drawn)	1	nt	4	-4	0	nt
COC(=O)[C@H](C(C)C)N1Cc2nnn(Cc3ccccc3)c2C=CS1(=O)=O	-1	nt	4	-1	-2	nt
